This note sets out measurements from PubChem BioAssay.

The viability is a read-out of living cells in per cent, often relative to untreated cells. The term inhibition denotes the change of the read-out against control, counted positive when it falls.

The structures appear in SMILES notation. Records with an inconclusive call do not appear. Active and inactive are the calls of the source.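 How the source made its calls, unless noted: active means viability at or below 10% of carrier control in both of two separate runs; inconclusive means viability at or below 10% in only one of the two runs; inactive means the rest.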

Assay [1] in a line: Her2 expression decrease, cell viability multiplex – SKBR3 breast tumor cells, AlphaScreen, ATP viability, primary screen (AID 461;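 active means Her2 level under about 52% in both replicate screens, with viability over 70% of control, limit read from the data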;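 on Her2 level: lower value means less Her2 protein in the cells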;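 on viability: percent of carrier control wells set as 100% viability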). The conditions noted are these: SKBR3 Her2 protein level, 18-24 h, measured here: SKBR3 viability, ATP luminescence, at 10 µM.
For assay [2], the target named is Receptor tyrosine-protein kinase erbB-2 (Homo sapiens) (UniProt P04626). The description is as above. The conditions noted are these: 18-24 h, at 10 µM, stronger effect = lower value.
Sequence of Receptor tyrosine-protein kinase erbB-2 (Homo sapiens) (P04626 whole entry, looked up): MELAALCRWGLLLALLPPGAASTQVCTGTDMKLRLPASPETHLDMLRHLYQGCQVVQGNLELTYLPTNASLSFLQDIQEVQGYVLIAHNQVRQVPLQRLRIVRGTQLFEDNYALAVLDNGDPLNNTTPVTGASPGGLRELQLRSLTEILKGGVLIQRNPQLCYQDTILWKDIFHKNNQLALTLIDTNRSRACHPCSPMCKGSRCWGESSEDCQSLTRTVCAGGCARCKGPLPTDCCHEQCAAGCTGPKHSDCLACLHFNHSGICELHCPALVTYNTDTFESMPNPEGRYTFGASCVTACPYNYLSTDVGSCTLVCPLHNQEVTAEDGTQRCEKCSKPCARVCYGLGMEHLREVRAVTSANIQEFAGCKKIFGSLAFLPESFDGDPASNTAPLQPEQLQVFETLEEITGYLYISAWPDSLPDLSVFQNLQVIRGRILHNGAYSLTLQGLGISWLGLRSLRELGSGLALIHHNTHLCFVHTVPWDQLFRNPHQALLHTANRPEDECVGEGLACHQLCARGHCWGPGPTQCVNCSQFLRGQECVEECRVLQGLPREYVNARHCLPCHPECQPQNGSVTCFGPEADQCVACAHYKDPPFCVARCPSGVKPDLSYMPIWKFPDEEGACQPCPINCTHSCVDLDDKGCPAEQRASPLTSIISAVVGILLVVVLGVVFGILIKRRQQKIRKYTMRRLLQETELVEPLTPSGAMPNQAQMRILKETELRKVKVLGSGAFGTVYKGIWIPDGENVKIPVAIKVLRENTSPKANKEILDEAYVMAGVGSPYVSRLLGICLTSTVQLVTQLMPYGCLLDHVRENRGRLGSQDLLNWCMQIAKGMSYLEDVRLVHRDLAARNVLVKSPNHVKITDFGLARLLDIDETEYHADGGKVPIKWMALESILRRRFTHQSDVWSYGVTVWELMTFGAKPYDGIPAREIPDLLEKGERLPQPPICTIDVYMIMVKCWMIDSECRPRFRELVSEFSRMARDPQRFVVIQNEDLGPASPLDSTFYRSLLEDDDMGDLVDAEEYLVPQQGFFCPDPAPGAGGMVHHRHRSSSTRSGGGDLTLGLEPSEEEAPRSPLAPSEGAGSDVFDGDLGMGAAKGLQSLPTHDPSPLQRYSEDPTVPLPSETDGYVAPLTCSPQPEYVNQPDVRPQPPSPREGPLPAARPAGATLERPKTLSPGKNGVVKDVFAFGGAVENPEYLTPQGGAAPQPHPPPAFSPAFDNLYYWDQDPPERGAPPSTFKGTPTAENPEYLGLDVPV
A short description of assay [3]: reduced viability of SK-BR-3 breast cancer cells – cell-based, 24 h, human, pilot screen (AID 572).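 Further: compound exposure lasted between 18 and 24 h rather than exactly 24 h; 100% = carrier-treated control wells.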 The conditions noted are these: SK-BR-3 viability, CellTiter-Glo luminescence, at 10 µM, stronger effect = lower value.
Assay [4] is described as follows: HUVEC growth inhibition – cell-based, human, primary screen (AID 575;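 active means viability at or below 30% in both replicate assays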;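 further: 100% = median of untreated cell wells with 0.1% DMSO on each plate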). The conditions noted are these: HUVEC proliferation, CellTiter-Glo luminescence, 72 h; at 10 µM; stronger effect = lower value. For orientation: In ATP-based viability assays light output follows the ATP content of the culture.
Assay [5] can be described thus: H69AR cell proliferation blockers – human, duplicate replicates, primary screen (AID 580;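 active means viability at or under a set limit in both replicates, limit being median viability minus 3 SD, cut at about 48% in these data, passing the limit was not always enough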;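 further: 100% = mean luminescence of untreated wells and 0% = no signal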). The conditions noted are these: H69AR lung tumor cells viability, ATP luminescence, 72 h; at 10 µM; stronger effect = lower value.
Assay [6] in a line: MRP1 drug-resistance reversers in H69AR cells – cell-based, doxorubicin co-treatment, pilot screen (AID 601;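 active means viability loss from added drug above about 55%, and viability with drug at most 40%, in both replicates, limit read from the data, passing the limit was not always enough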). The conditions noted are these: CellTiter-Glo, 72 h, at 10 µM; for differential viability (reversal): stronger effect = higher value.
A short description of assay [7]: yeast transport mutant growth inhibition pilot in 384-well plates, post-Golgi transport modulator project (AID 636; in the data active means inhibition above about 31%). The settings on record: absorbance 615 nm, about 18 h, stronger effect = higher value.
Assay [8] in a line: growth suppression of yeast trafficking mutant, preliminary HTS, modulators of trafficking downstream of Golgi apparatus project, 1536-format plate, OD 615 nm (AID 637; in the data active means inhibition above about 30%). The settings on record: yeast transport mutant growth, absorbance 615 nm, 18 h; stronger effect = higher value.
Assay [9] is described as follows: S. cerevisiae growth inhibition in permissive medium (OD615), pilot counter-assay for S. cerevisiae lifespan shortening project, permissive growth control (AID 705;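 active means growth inhibition above 25% in both replicates, a cutoff set 3 SD above the mean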). The settings on record: OD615, 24 h, at 10 µM, stronger effect = higher value.
Assay [10] in a line: S. cerevisiae growth inhibition in restrictive medium, OD615, pilot screen, restrictive growth control, yeast lifespan reduction project (AID 706;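 active means growth inhibition above a set limit, 3 SD over mean compound inhibition, in both replicates, cut at about 43% in these data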;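 further: modified DeaD lifespan yeast strain shifted to restrictive glucose medium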). The conditions noted are these: OD615, 48 h, at 10 µM, stronger effect = higher value.
A short description of assay [11]: doxorubicin toxicity protection in MRP-1 cells – H69AR cells, CellTiter-Glo, duplicate, MRP-1 activator project, pilot screen (AID 807;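 active means viability increase at or above a cutoff of the median across tested compounds plus 3 SD, cut at about 8.5% in these data, passing the limit was not always enough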;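 further: compound pretreatment 18-22 h then 72 h combined with doxorubicin; 0% = doxorubicin alone and 100% = vehicle without doxorubicin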). The settings on record: H69AR viability with doxorubicin, CellTiter-Glo luminescence; at 10 µM; stronger effect = higher value.
Assay [12] can be described thus: viability of HCT116 without oncogenic beta-catenin – human colon tumor cells, pilot screen (AID 823;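 active means cell viability at or below a set limit in both duplicate runs, the limit being the all-compound median minus 4 SD, cut at about 23% in these data, passing the limit was not always enough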;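 further: 0% = wells killed by 20 µM Hyamine and 100% = untreated DMSO cell wells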). The settings on record: HCT116 beta-catenin knockout viability, CellTiter-Glo, 60 h; at 10 µM; stronger effect = lower value.
The nature of assay [13]: viability of PTEN-null HCT116 cells – cell-based, HCT116 clonal line, CellTiter-Glo, pilot screen (AID 824;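 active means viability at or below 27.92% in each of two runs, the all-compound median minus 4 SD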;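 further: 0% = 20 µM Hyamine control and 100% = vehicle cell control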). The conditions noted are these: HCT116 PTEN-deleted viability, 60 h, at 10 µM, stronger effect = lower value.
Assay [14] is described as follows: RAM pathway blockade in budding yeast – dse1pr::URA3 reporter, 5-FOA selection, pilot screen (AID 869;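 active means inhibition over a set limit, the all-compound mean plus 3 SD, in both replicate runs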;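 further: 0% = DMSO wells with no growth and 100% = 10 µM 1-NA-PP1 with full growth; RAM network block rescues cells from 5-FOA so hits raise OD615 growth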). The conditions noted are these: S. cerevisiae dse1pr::URA3 5-FOA growth, OD615, 2 d; at 10 µM; stronger effect = higher value; strain carries analog-sensitive mutant Cbk1 kinase.
Assay [15] in a line: RAM signaling pathway blockade in yeast – S. cerevisiae, Pdr1DBD-CYC8 efflux-inhibited sensitized strain, primary screen (AID 1298;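 active means RAM network inhibition above 8.4% in each of two replicates, 3 SD over the compound average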;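 further: 0% = DMSO untreated cells without growth and 100% = 10 µM 1-NA-PP1 full growth; higher means more yeast growth rescued from 5-FOA killing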). The settings on record: S. cerevisiae cbk1-as DSE1-URA3 strain, 5-FOA growth OD615, 2 d; at 50 µM; stronger effect = higher value.
The mark [16] stands for this setting: H69AR cells + 2 uM doxorubicin, measured here: viability with 2 uM doxorubicin, stronger effect = lower value.
The mark [17] stands for this setting: H69AR cells, compound alone cytotoxicity.

Consider `COc1ccc(NC(=O)CN(c2cc(C)cc(C)c2)S(=O)(=O)c2c(C)noc2C)cc1OC`, for which the viability in assay [1] is 89%; in assay [3] it was 89% (inactive); in assay [4], 110% (inactive); in assay [5] it was 88.2% (inactive); in assay [6] (setting [16]), 73.6%; in assay [6] (setting [17]), 88.2%. Besides, the values for the viability in assay [12] and in assay [13] were 89% (inactive) and 92.5% (inactive), respectively. In addition, the Her2 level in [2] is 73% (inactive). In addition, the differential viability (reversal) in assay [6] (H69AR cells + 2 uM doxorubicin) was 14.6% (inactive). For the same compound, the values for the inhibition in assay [7], in [8] and in [14] were 0.26% (inactive), -1.67% (inactive) and 3.25% (inactive), respectively. In addition, the growth inhibition in assay [9] was -9.49% (inactive); in assay [10], -4.85% (inactive). For the same compound, the viability increase in assay [11] was -2.49% (inactive). In assay [15], the RAM network inhibition is 5.58% (inactive).
With `CCOc1ccc(-c2cc(CCCC(=O)N3CCN(c4ccc(OC)cc4)CC3)no2)cc1`, the viability in assay [1] is 85%; in [3] it was 85% (inactive); in assay [4] it was 77.8% (inactive); in [5] it was 67.7% (inactive); in assay [6] (setting [16]) it was 70.2%; in assay [6] (setting [17]), 67.7%. The viability in assay [12] was 81.7% (inactive); in [13], 82.5% (inactive). In addition, in [2], the Her2 level was 104% (inactive). Moreover, in assay [6] (H69AR cells + 2 uM doxorubicin), the differential viability (reversal) was -2.52% (inactive). Also, the inhibition in [7] is 4.1% (inactive); in assay [8], -2.67% (inactive); in assay [14], 2.54% (inactive). The growth inhibition in assay [9] was 2.23% (inactive); in assay [10], 1.43% (inactive). Moreover, in assay [11], the viability increase is -3.39% (inactive). Moreover, in assay [15], the RAM network inhibition was 8.59% (inactive).
Consider `Cc1c(C(=O)OCCOC(C)C)[nH]c2c1C(=O)CC(c1ccco1)C2` (stereo not given), for which the viability in assay [1] was 81%; in assay [3] it was 81% (inactive); in [4], 50.2% (inactive); in assay [5], 38.3% (active); in assay [6] (setting [16]), 72.7%; in assay [6] (setting [17]), 38.3%. In addition, the viability was 17.1% (active) in assay [12] and 17.8% (active) in [13]. The Her2 level in assay [2] is 73% (inactive). In assay [6] (H69AR cells + 2 uM doxorubicin), the differential viability (reversal) was -34.4% (inactive). The figures for the inhibition in assay [7], in [8] and in assay [14] were 1.47% (inactive), -4.59% (inactive) and 0.735% (inactive), respectively. For the same compound, the growth inhibition in assay [9] was -3.61% (inactive); in assay [10], -3.07% (inactive). In addition, the viability increase in [11] is -4.69% (inactive). Also, the RAM network inhibition in assay [15] is -1.95% (inactive).
For the compound `O=C1CC(c2cccnc2)c2cc3c(cc2N1)OCO3` (stereo not given), the viability in [1] was 99.5%; in [3], 99.5% (inactive); in [4] it was 88.7% (inactive); in assay [5], 104% (inactive); in assay [6] (setting [16]), 85.7%; in assay [6] (setting [17]), 104%. Also, the viability was 105% (inactive) in [12] and 99.8% (inactive) in [13]. In addition, in assay [2], the Her2 level is 108% (inactive). Further, the differential viability (reversal) in [6] (H69AR cells + 2 uM doxorubicin) was 18.4% (inactive). Besides, the inhibition in assay [7] is -0.13% (inactive); in assay [8], -9.18% (inactive); in [14], 1.17% (inactive). Also, the growth inhibition was -2.55% (inactive) in [9] and 1.1% (inactive) in assay [10]. The viability increase in assay [11] was -1.75% (inactive). Besides, the RAM network inhibition in assay [15] was 0.51% (inactive).
On to `Cn1cc(C2NC(=O)c3c(sc4c3CCCC4)N2)c2ccccc21` (stereo not given), for which the viability is 99% in assay [1]; 99% (inactive) in assay [3]; 61.9% (inactive) in assay [4]; 64.9% (inactive) in [5]; 60.4% in assay [6] (setting [16]); 64.9% in assay [6] (setting [17]). For the same compound, the results for the viability in [12] and in assay [13] were 101% (inactive) and 90.8% (inactive), respectively. Besides, the Her2 level in [2] is 78.5% (inactive). In addition, the differential viability (reversal) in [6] (H69AR cells + 2 uM doxorubicin) is 4.49% (inactive). For the same compound, the inhibition in [7] is 1.6% (inactive); in assay [8] it was 5.17% (inactive); in assay [14], 0.64% (inactive). Besides, the growth inhibition was -6.96% (inactive) in assay [9] and 2.46% (inactive) in [10]. Further, the viability increase in assay [11] was -2.92% (inactive). In assay [15], the RAM network inhibition is 2.82% (inactive).
